In the first test the target is T1, ERF (Homo sapiens, UniProt P50548 1-548).
T1 sequence: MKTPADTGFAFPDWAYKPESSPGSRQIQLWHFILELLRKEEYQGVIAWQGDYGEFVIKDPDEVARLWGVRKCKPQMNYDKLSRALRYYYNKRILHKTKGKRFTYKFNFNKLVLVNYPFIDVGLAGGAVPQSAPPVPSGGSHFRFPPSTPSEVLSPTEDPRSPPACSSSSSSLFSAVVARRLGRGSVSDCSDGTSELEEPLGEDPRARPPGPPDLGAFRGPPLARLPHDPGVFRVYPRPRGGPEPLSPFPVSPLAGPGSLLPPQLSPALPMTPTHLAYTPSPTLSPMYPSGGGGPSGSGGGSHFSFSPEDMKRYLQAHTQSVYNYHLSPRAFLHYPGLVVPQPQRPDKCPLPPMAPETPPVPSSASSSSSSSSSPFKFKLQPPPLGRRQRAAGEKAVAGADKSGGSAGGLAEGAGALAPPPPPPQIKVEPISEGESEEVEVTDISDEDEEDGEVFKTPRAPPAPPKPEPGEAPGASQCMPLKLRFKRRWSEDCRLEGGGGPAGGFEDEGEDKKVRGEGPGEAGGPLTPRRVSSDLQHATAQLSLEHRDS
Kind of test: DAPPL (digital affinity profiling via proximity ligation, sequencing); 10 mM Tris-HCl pH 7.5, 50 mM NaCl, 1 mM DTT, 4% glycerol, room temperature, 30 min; GST-TFs on glutathione beads, 16-mer random dsDNA library, 0.1% formaldehyde crosslink after washing; high values mean tight binding. The following applies: protein: recombinant; tags: N-terminal GST; dsDNA, one strand shown. The procedure, abridged: (§1)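 Sequencing on an Illumina NextSeq500 followed washing, crosslinking with 0.1% formaldehyde, proximity ligation (BsaI/T4 ligase, 1 h, 37 °C) and PCR amplification of pools that had been incubated for 30 min at room temperature with 200 nmole of a random double-stranded 16-mer DNA library in Tris/NaCl/DTT/glycerol buffer. Each pool held DNA-barcoded human transcription factors, expressed in yeast as GST fusions and captured on glutathione beads, plus a tag-only sample. Binding signal is a hexamer's read frequency for a factor divided by its frequency in the tag-only sample.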
For ATGATC, the binding signal is 1.33 fold enrichment (6-mer frequency, TF over GST control).
Turning to ACACTG, the binding signal is 1.17 fold enrichment (6-mer frequency, TF over GST control).
Same read-out and setting: the result for CCTGTG reads 1.08 fold enrichment (6-mer frequency, TF over GST control); that for CTGGTC, 1.19 fold enrichment (6-mer frequency, TF over GST control).
For the sequence TTTATT, the binding signal was 1.21 fold enrichment (6-mer frequency, TF over GST control).
Regarding TACAAA, the binding signal was 1.1 fold enrichment (6-mer frequency, TF over GST control).
With CCTGCA, the binding signal was 1.08 fold enrichment (6-mer frequency, TF over GST control).
For ACTGCC, the binding signal was 1.4 fold enrichment (6-mer frequency, TF over GST control).
Consider ATAATT, for which the binding signal is 1.33 fold enrichment (6-mer frequency, TF over GST control).
As for CCTCGG, the binding signal was 1.23 fold enrichment (6-mer frequency, TF over GST control).
Take TTAATC: the binding signal is 1.19 fold enrichment (6-mer frequency, TF over GST control).
Consider CTGTTG, for which the binding signal is 1.17 fold enrichment (6-mer frequency, TF over GST control).
For the sequence ACATAC, the binding signal was 1.23 fold enrichment (6-mer frequency, TF over GST control).
Regarding GTTCCG, the binding signal is 1.74 fold enrichment (6-mer frequency, TF over GST control).
On the same count and under the same terms, to ATTGCC belongs 1.15 fold enrichment (6-mer frequency, TF over GST control); to CGTTCC, 1.4 fold enrichment (6-mer frequency, TF over GST control); to GCTATG, 1.26 fold enrichment (6-mer frequency, TF over GST control).
Turning to GGATGT, the binding signal was 1.41 fold enrichment (6-mer frequency, TF over GST control).
Consider TGTCTC, for which the binding signal was 1.2 fold enrichment (6-mer frequency, TF over GST control).
With CGCTCC, the binding signal was 1.31 fold enrichment (6-mer frequency, TF over GST control).
For the sequence GCTGTA, the binding signal was 1.24 fold enrichment (6-mer frequency, TF over GST control).
Regarding TGCCTG, the binding signal is 1.46 fold enrichment (6-mer frequency, TF over GST control).
The same measure, in the same setting: to CCGGCA belongs 1.28 fold enrichment (6-mer frequency, TF over GST control).
Regarding ACCTTC, the binding signal was 1.92 fold enrichment (6-mer frequency, TF over GST control).
For the sequence TGATCC, the binding signal was 1.23 fold enrichment (6-mer frequency, TF over GST control).
For CCGACG, the binding signal is 1.32 fold enrichment (6-mer frequency, TF over GST control).
As to TGCCTT, the binding signal was 1.24 fold enrichment (6-mer frequency, TF over GST control).
Turning to AGATGA, the binding signal is 1.18 fold enrichment (6-mer frequency, TF over GST control).
Regarding ACTTGG, the binding signal was 1.28 fold enrichment (6-mer frequency, TF over GST control).
Same read-out and setting: to CCACGA belongs 1.04 fold enrichment (6-mer frequency, TF over GST control); to ACTCCA, 1.26 fold enrichment (6-mer frequency, TF over GST control).
For CAACCC, the binding signal is 1.22 fold enrichment (6-mer frequency, TF over GST control).
For the sequence TCTACG, the binding signal is 1.46 fold enrichment (6-mer frequency, TF over GST control).
Take AATAGG: the binding signal is 1.21 fold enrichment (6-mer frequency, TF over GST control).
For TCCATC, the binding signal is 1.17 fold enrichment (6-mer frequency, TF over GST control).
Still for that read-out and setting: to ATTAAC belongs 1.26 fold enrichment (6-mer frequency, TF over GST control).
As for CCCACT, the binding signal is 1.42 fold enrichment (6-mer frequency, TF over GST control).
For the sequence ACACAT, the binding signal was 1.29 fold enrichment (6-mer frequency, TF over GST control).
Still for that read-out and setting: to ACGACA belongs 1.11 fold enrichment (6-mer frequency, TF over GST control).

The target of the next test is T2, ETV3L (Homo sapiens, UniProt Q6ZN32 1-361).
T2 sequence: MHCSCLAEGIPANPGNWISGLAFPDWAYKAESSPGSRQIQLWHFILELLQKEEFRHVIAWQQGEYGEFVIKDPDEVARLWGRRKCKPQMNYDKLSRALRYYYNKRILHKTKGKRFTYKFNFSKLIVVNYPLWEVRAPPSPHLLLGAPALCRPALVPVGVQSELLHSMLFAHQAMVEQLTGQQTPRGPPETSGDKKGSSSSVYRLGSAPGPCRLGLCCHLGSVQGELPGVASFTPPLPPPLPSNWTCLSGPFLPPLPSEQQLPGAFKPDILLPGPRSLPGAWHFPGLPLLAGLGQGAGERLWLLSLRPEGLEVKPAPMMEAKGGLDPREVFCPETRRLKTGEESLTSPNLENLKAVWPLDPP
The test is described as above. The following applies: protein: recombinant; tags: N-terminal GST; dsDNA, one strand shown. The procedure, abridged: as §1
For the sequence ATGATC, the binding signal is 1.22 fold enrichment (6-mer frequency, TF over GST control).
Same read-out and setting: the result for ACACTG reads 1.11 fold enrichment (6-mer frequency, TF over GST control).
As to CCTGTG, the binding signal is 1.02 fold enrichment (6-mer frequency, TF over GST control).
For CTGGTC, the binding signal is 1.27 fold enrichment (6-mer frequency, TF over GST control).
As for TTTATT, the binding signal was 1.44 fold enrichment (6-mer frequency, TF over GST control).
With TACAAA, the binding signal is 1.03 fold enrichment (6-mer frequency, TF over GST control).
As for CCTGCA, the binding signal is 1.32 fold enrichment (6-mer frequency, TF over GST control).
Same read-out and setting: the result for ACTGCC reads 1.46 fold enrichment (6-mer frequency, TF over GST control); that for ATAATT, 1.4 fold enrichment (6-mer frequency, TF over GST control); that for CCTCGG, 1.23 fold enrichment (6-mer frequency, TF over GST control).
With TTAATC, the binding signal was 1.21 fold enrichment (6-mer frequency, TF over GST control).
On the same count and under the same terms, to CTGTTG belongs 1.07 fold enrichment (6-mer frequency, TF over GST control); to ACATAC, 1.15 fold enrichment (6-mer frequency, TF over GST control); to GTTCCG, 1.93 fold enrichment (6-mer frequency, TF over GST control).
Take ATTGCC: the binding signal is 1.34 fold enrichment (6-mer frequency, TF over GST control).
As for CGTTCC, the binding signal is 1.43 fold enrichment (6-mer frequency, TF over GST control).
Turning to GCTATG, the binding signal was 1.16 fold enrichment (6-mer frequency, TF over GST control).
The same measure, in the same setting: to GGATGT belongs 1.63 fold enrichment (6-mer frequency, TF over GST control).
On to TGTCTC, for which the binding signal was 1.3 fold enrichment (6-mer frequency, TF over GST control).
